# Test results as given in publication PMC7862700, “An all-to-all approach to the identification of sequence-specific readers for epigenetic DNA modifications on cytosine”.
# Assays:
# Test in all cases: DAPPL (digital affinity profiling via proximity ligation, sequencing); 10 mM Tris-HCl pH 7.5, 50 mM NaCl, 1 mM DTT, 4% glycerol, room temperature, 30 min; GST-TFs on glutathione beads, 16-mer random dsDNA library, 0.1% formaldehyde crosslink after washing; high values mean tight binding
# Settings in all cases: protein: recombinant; tags: N-terminal GST; dsDNA, one strand shown
# [1] = target: T1, ETV2 (Homo sapiens, UniProt O00321 1-342)
# T1 sequence: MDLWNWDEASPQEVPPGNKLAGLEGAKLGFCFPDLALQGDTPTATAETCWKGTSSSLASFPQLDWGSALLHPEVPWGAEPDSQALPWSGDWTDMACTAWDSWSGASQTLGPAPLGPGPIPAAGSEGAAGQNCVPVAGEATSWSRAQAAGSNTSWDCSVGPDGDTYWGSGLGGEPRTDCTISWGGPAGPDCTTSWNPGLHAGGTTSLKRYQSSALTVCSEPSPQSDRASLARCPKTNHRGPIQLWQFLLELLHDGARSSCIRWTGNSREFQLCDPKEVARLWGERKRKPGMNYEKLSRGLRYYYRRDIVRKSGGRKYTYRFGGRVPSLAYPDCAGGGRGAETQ
# How it was run: (§1)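 Pools were built from human transcription factors expressed in yeast as GST fusions, captured on glutathione beads and DNA-barcoded, along with a tag-only sample. Incubation with 200 nmole of a 16-mer random double-stranded DNA library lasted 30 min at room temperature in Tris/NaCl/DTT/glycerol buffer, and was followed by washing, 0.1% formaldehyde crosslinking, proximity ligation, PCR amplification and Illumina NextSeq500 sequencing. Binding signal is the quotient of each hexamer's read frequency for a factor and its frequency for the tag-only sample.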
# [2] = target: T2, ELF3 (Homo sapiens, UniProt P78545 1-371)
# T2 sequence: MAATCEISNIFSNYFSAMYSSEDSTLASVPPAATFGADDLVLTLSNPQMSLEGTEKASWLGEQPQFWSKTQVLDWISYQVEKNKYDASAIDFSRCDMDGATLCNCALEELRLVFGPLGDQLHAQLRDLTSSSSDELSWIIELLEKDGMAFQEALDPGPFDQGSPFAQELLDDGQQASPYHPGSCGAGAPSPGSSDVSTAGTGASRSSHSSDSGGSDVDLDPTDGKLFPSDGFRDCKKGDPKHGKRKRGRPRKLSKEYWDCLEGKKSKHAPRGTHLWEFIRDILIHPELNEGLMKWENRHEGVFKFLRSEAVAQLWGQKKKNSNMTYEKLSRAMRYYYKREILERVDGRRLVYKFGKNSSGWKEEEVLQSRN
# How it was run: as §1
# [3] = target: ETV1 (Homo sapiens, UniProt P50549 1-477)
# How it was run: as §1
# [4] = target: T3, ERF (Homo sapiens, UniProt P50548 1-548)
# T3 sequence: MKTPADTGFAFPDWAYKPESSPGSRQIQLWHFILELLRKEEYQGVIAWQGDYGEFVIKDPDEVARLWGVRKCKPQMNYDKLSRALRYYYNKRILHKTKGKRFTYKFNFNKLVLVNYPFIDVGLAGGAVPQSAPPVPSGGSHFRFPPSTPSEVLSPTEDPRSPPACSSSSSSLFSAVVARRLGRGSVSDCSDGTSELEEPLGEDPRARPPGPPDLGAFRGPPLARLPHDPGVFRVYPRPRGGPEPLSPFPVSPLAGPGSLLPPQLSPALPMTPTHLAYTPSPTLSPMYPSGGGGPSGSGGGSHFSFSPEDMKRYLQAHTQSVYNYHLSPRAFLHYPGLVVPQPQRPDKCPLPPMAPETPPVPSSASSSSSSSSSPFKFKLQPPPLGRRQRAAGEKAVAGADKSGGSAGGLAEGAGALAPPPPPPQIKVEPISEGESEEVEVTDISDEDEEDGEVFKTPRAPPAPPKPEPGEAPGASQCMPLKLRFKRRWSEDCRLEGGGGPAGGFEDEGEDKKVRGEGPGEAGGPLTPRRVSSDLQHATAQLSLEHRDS
# How it was run: as §1
# [5] = target: T4, ETV3L (Homo sapiens, UniProt Q6ZN32 1-361)
# T4 sequence: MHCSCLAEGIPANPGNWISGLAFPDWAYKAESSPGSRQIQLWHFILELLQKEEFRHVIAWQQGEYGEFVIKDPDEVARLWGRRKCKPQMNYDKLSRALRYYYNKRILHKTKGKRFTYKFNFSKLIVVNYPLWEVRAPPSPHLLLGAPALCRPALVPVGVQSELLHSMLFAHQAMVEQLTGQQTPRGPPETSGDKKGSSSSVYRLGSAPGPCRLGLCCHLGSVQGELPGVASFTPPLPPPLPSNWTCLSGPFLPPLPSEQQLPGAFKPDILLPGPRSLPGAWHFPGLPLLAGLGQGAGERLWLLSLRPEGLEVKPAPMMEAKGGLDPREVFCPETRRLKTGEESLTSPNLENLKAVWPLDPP
# How it was run: as §1
# [6] = target: T5, ETS2 (Homo sapiens, UniProt P15036 1-469)
# T5 sequence: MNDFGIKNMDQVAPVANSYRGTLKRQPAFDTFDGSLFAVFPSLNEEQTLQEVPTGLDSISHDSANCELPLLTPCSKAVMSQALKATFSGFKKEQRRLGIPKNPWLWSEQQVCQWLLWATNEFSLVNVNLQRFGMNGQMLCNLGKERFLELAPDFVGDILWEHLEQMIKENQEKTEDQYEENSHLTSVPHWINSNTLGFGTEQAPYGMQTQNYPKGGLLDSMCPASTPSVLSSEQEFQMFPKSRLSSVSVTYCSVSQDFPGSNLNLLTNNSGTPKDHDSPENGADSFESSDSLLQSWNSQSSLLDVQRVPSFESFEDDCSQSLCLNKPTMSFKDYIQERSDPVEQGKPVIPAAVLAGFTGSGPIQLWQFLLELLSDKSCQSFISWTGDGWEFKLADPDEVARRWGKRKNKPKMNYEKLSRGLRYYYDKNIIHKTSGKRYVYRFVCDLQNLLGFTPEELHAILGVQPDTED
# How it was run: as §1
# [7] = target: T6, SPDEF (Homo sapiens, UniProt O95238 1-335)
# T6 sequence: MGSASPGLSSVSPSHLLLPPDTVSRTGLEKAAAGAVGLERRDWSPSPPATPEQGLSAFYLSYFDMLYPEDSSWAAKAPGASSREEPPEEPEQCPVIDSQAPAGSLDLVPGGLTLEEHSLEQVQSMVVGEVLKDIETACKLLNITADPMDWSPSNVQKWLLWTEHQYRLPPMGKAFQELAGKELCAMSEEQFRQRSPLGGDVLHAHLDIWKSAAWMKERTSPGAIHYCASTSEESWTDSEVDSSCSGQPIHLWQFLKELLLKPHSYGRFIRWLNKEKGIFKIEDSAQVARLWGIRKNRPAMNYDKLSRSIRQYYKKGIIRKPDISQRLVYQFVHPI
# How it was run: as §1
# [8] = target: T7, ETV7 (Homo sapiens, UniProt Q9Y603 1-341)
# T7 sequence: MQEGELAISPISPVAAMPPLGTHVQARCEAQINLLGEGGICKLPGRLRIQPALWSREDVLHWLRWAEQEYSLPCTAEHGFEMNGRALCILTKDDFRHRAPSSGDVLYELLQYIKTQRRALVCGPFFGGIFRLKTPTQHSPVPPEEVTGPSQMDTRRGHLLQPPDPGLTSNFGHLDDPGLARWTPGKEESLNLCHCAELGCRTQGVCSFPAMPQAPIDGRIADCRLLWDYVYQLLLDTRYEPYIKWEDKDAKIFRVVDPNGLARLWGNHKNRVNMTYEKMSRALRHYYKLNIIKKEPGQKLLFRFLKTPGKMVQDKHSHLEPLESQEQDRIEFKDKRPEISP
# How it was run: as §1
# [9] = target: T8, ETV3 (Homo sapiens, UniProt P41162-2 1-143)
# T8 sequence: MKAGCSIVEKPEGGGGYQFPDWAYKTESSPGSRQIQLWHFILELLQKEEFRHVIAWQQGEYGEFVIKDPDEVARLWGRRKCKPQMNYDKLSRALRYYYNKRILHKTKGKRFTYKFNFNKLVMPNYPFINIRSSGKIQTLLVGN
# How it was run: as §1
# [10] = target: ETV6 (Homo sapiens, UniProt P41212 1-452)
# How it was run: as §1
# Sequence of ETV6 (P41212 whole entry): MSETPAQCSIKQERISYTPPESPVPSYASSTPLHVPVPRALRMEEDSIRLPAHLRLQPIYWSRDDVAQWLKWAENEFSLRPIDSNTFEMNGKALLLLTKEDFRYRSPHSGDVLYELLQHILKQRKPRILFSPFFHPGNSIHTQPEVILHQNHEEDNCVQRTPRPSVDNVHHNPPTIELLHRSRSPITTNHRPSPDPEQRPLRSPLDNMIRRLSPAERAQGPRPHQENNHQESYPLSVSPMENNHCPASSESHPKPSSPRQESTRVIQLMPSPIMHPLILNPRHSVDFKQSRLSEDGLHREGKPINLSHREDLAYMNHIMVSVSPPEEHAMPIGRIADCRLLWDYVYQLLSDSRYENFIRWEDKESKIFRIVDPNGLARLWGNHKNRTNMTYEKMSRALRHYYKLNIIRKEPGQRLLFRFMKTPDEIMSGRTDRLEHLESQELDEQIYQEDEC
# Sequence of ETV1 (P50549 whole entry): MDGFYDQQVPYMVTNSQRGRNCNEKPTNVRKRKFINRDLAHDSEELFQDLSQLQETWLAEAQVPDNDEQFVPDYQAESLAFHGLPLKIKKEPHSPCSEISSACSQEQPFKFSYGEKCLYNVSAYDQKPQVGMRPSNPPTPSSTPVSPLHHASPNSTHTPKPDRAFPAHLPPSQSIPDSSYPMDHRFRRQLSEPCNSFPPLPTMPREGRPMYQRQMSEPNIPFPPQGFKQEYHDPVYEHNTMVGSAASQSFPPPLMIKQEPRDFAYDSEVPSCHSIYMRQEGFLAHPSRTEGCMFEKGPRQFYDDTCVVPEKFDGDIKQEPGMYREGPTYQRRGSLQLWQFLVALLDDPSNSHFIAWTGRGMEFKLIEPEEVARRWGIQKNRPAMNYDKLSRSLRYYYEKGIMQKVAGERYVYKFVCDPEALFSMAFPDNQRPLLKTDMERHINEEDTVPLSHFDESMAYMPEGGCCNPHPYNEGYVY
sequence,measurement,setting,value
ACCATT,binding signal,[1],"1.26 fold enrichment (6-mer frequency, TF over GST control)"
same,binding signal,[2],"1.17 fold enrichment (6-mer frequency, TF over GST control)"
same,binding signal,[3],"1.14 fold enrichment (6-mer frequency, TF over GST control)"
same,binding signal,[4],"1.03 fold enrichment (6-mer frequency, TF over GST control)"
same,binding signal,[5],"1.16 fold enrichment (6-mer frequency, TF over GST control)"
same,binding signal,[6],"1.15 fold enrichment (6-mer frequency, TF over GST control)"
same,binding signal,[7],"1 fold enrichment (6-mer frequency, TF over GST control)"
same,binding signal,[8],"1.11 fold enrichment (6-mer frequency, TF over GST control)"
same,binding signal,[9],"1.1 fold enrichment (6-mer frequency, TF over GST control)"
same,binding signal,[10],"1.14 fold enrichment (6-mer frequency, TF over GST control)"
